Compounds with a hit are over-represented: about 3.4% of the library has one in this group of screens.
MITF primary: human MITF inhibition, primary screen | O75030 | AlphaScreen MITF homodimerization, bead proximity signal | inhibition, % at 2.6 µM | actives 0.91% (n = 650,000) | AID 1259374; in the data active means inhibition above about 50%
Target sequence (O75030 whole entry, looked up): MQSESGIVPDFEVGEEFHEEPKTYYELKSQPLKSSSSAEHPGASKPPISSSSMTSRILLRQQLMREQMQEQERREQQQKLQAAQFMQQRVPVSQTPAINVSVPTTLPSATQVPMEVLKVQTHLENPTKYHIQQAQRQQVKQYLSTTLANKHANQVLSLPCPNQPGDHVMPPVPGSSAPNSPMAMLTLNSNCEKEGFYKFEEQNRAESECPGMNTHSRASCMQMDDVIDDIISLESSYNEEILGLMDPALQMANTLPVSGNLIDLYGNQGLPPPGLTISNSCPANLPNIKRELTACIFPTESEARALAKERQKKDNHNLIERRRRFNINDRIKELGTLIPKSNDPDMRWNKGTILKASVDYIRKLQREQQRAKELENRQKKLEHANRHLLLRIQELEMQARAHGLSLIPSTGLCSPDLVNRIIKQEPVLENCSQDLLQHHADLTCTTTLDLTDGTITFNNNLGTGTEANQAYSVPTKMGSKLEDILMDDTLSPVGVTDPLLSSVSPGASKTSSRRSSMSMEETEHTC
GPR151 ag: human GPR151 activation; PathHunter beta-arrestin GPR151 cells, luminescence; activation, % at 11.2 µM; actives 1% (n = 650,000); AID 1508602; Q8TDV0; in the data active means activation above about 4.9%
TEAD-YAP inh: TEAD-YAP interaction inhibition; actives 1.4% (n = 640,000); AID 1259422; inhibition, % at 9.12 µM; HEK-TIYL cells, TEAD-Gal4/YAP UAS-luciferase luminescence; in the data active means inhibition above about 32%
FBW7 act: activators of human E3 ligase FBW7; Q969H0; AlphaScreen FBW7–phospho-cyclin E peptide binding, activator screen; normalized activity (activation), % at 26.1 µM; actives 0.13% (n = 650,000); AID 1259310; in the data active means normalized activity above about 1.9%;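 further: purified mutant Fbw7 with reduced substrate affinity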
Large screens that a line does not name were inactive.

CC1CN(C(=O)CCC(=O)NCCc2ccccc2)c2ccccc2S1 (stereo not drawn)	none
CCc1ccc2oc(-c3cc(NC(=O)c4cccc(C)c4)ccc3O)nc2c1	none
Cc1cc(C)c(NC(=O)c2cc([N+](=O)[O-])ccc2N2CCOCC2)c(C)c1	none
Cc1cc(C)nc(/N=C(\N)Nc2cccc(OCc3ccccc3)c2)n1	TEAD-YAP inh 49.6
O=C(Nc1ccc(Br)cc1)c1cc2ccc(O)cc2oc1=O	none
CC(=O)N1/C(=C/c2ccc(N(C)C)cc2)C(=O)c2ccccc21	TEAD-YAP inh 46
CN(C(=O)c1cccs1)C(Cc1ccccc1)C1CCN(C(=O)Cn2cccn2)CC1 (stereo not drawn)	none
O=C(Nc1ccc(Oc2ccccc2)cc1)c1ccc2c(=O)n(-c3cccc(C(F)(F)F)c3)c(=S)[nH]c2c1	none
O=C(CSc1nc(-c2ccco2)cc(C(F)(F)F)n1)Nc1cccnc1	TEAD-YAP inh 48
O=C1NC(=O)N(c2ccccc2)C(=O)/C1=C/c1ccc(O)c(O)c1	none
COc1ccccc1NC(=O)c1sc(=S)n(-c2cccc(C(F)(F)F)c2)c1N	none
Nc1cccc(-c2nc(Nc3ccc(N4CCOCC4)cc3)c3[nH]cnc3n2)c1	TEAD-YAP inh 60.1
CCCNC(=O)c1cc(NCc2ccc3c(c2)OCO3)nc2ccccc12	none
COc1ccc(Cl)cc1NC(=O)Cn1c(=O)n(C)c2ncccc21	none
CCOC(=O)NC(c1ccccc1)C(C(=O)OCC)C(=O)OCC (stereo not drawn)	FBW7 act 2.3
OC1CCC(Nc2nc(NCc3ccccc3)c3ncn(-c4ccccc4)c3n2)CC1 (stereo not drawn)	none
COc1ccc(-c2ccc(N)cc2)cc1	none
O=C(/C=C\c1ccc([N+](=O)[O-])cc1)Nc1nnc(-c2ccccc2)o1	none
CCCSc1nnc(Sc2nnnn2-c2ccccc2)s1	TEAD-YAP inh 56
O=C(Nc1nccs1)c1cc([N+](=O)[O-])ccc1Cl	TEAD-YAP inh 45
COC(=O)c1ccc(C(=O)OC)c(NC(=O)c2cccc(C(=O)Nc3cc(C(=O)OC)ccc3C(=O)OC)c2)c1	none
N#CC1=C(N)Oc2cc(N)ccc2C1c1cccc([N+](=O)[O-])c1 (stereo not drawn)	TEAD-YAP inh 40.4
Cn1cnc(-c2ccnc(Nc3ccc(N4CCOCC4)cc3)c2)n1	none
O=C(Nc1ccc(F)cc1)c1c(O)c2cccc3c2n(c1=O)CC3	none
CCOC(=O)c1c(C)[nH]c(C)c1C(=O)COC(=O)c1ccc(O)cc1	none
CSc1ccccc1Nc1ncnc2c1cnn2-c1cccc(C)c1	TEAD-YAP inh 60.5
Oc1ccc(Br)cc1CN1CCN(Cc2c[nH]c3ccccc23)CC1	MITF primary 57.6
COc1ccc(-c2csc(NC(=O)c3ccccc3NS(=O)(=O)c3ccc(C)cc3)n2)cc1	TEAD-YAP inh 38
COC(=O)c1cc(C(=O)N2CCN(c3ccccc3OC)CC2)cc([N+](=O)[O-])c1	TEAD-YAP inh 63.7
COc1cccc(C(=O)/C=C\Nc2ccc(OC)cc2OC)c1	TEAD-YAP inh 80
COC(=O)C(=O)Nc1nc2ccc(C(=O)c3ccccc3C(=O)OC(C)C)cc2[nH]1	TEAD-YAP inh 52
Cc1cccc(Cn2c(NCCO)nc3c2c(=O)n(C)c(=O)n3C)c1	TEAD-YAP inh 42.3
CCN(CC)c1ccc(/C=N/NC(=O)c2cc(C)oc2C)c(O)c1	TEAD-YAP inh 53
C/C(=N/N=C/c1ccc(Cl)cc1Cl)c1nnn(-c2nonc2N)c1C	none
CCc1ccc(-c2nc(CSCC(=O)N3CCN(CC)CC3)c(C)o2)cc1	TEAD-YAP inh 36.5
CCN1CCN(Cc2ccc(OC)c(OCc3ccccc3)c2)CC1	none
Cc1ccc(C(=O)NC(=S)Nc2cccc(C(=O)O)c2)cc1	TEAD-YAP inh 75.0
COc1cc(C(=O)N2CCCc3ccccc32)cc(OC)c1OC	none
Cc1ncn(-c2ccc(Nc3nccc(-c4cc(F)cc(-c5cn[nH]c5C)c4)n3)cc2)n1	TEAD-YAP inh 37
Cc1ccccc1C=Nc1ccccc1C(N)=O	TEAD-YAP inh 49
Cc1ccc([N+](=O)[O-])cc1S(=O)(=O)Nc1cc(SCC(=O)O)c(O)c2ccccc12	MITF primary 65
N/N=C(\Cc1ccc2ccccc2n1)c1ccccc1	none
CCOc1ccc(C(=O)CSCCC(=O)O)cc1	TEAD-YAP inh 35
COc1cc(/C=N/NC(=O)Cc2csc(N3CCOCC3)n2)cc(OC)c1O	none
Cc1cc(N/C=C\C(=O)c2cccs2)no1	none
CC(=O)c1cccc(NC(=O)CCC(=O)Nc2cccc(C(C)=O)c2)c1	none
CC(/C=C/c1ccc(N(C)C)cc1)=C\C(=O)O	none
CC(=O)Nc1ccc(Nc2nc3cc(C)ccc3nc2NS(=O)(=O)c2ccc(Cl)cc2)cc1	none
